Results filed as inconclusive are left out. Activity calls are given as the source filed them. Unless noted, the call rests on the fitted dose curve; in most records, active means well fitted curve in either direction with a large enough effect (not every such curve was filed as active); inconclusive means small, poorly fitted or top-dose-only effect, or another doubt; inactive means flat fitted curve, though single readings scatter.
Tests used:
[1] = biological target: Lysosomal acid glucosylceramidase (Homo sapiens) (UniProt P04062); experiment: Glucocerebrosidase-p2 (AID 348; in the data active means potency below about 10 µM; further: potency means the concentration at half of the fitted maximal effect); settings: purified GBA, blue fluorogenic substrate, 40 min
In short: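 Normal human glucocerebrosidase (0.2 nM) with blue fluorogenic substrate (80 uM final) in citrate/phosphate pH 5.9 with 10mM sodium taurocholate, 0.01% tween-20; 40 min RT, NaOH/glycine stop; fluorescence Ex 365/Em 440; AC50 from a titration from 0.6 nM upwards.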

[2] = AP1 Signaling Pathway (AID 357); settings: ME-180 AP-1-bla reporter, EGF-induced, beta-lactamase ratio, 5 h; at 7.69 µM (top of the series) unless noted; further: on the % scale 0 is the no-effect control and ±100 the full control effect
In short: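 ME-180 cells with beta-lactamase reporter under AP-1 response element, stimulated with EC50 EGF; compounds tested in titration series, 5 h at 37 °C. CCF4 substrate added 2.5 h at room temperature; 460/530 nm emission ratio gave %activity and AC50.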

[3] = Stat Signaling Pathway (AID 446); settings: ME-180 (cervical carcinoma) SIE beta-lactamase reporter, IL-6 stimulated, 5 h; at 7.69 µM (top of the series) unless noted;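 further: ME-180 cervical cancer cells given 40 pM IL-6 alongside compound; SIE-controlled beta-lactamase reporter measured as 460/530 nm FRET emission ratio; on the % scale 0 is the no-effect control and ±100 the full control effect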
In short: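 Compound effects on IL-6-induced STAT reporter activity were measured in ME-180 cells. After overnight culture, cells were co-treated with 40 pM IL-6 for 5 hrs before beta-lactamase substrate loading at room temperature.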

[4] = biological target: Glucocorticoid receptor (Homo sapiens) (UniProt P04150); experiment: GR-GFP Redistribution (AID 450;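 active means compounds whose dose series gives a full or clear partial fitted curve of increased nuclear translocation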; further: potency means the concentration at half of the fitted maximal effect); settings: U2OS GR-GFP nuclear translocation, laser cytometry, 2 h
[5] = biological target: Glucocorticoid receptor (Homo sapiens) (UniProt P04150); experiment: GR-EFC Redistribution (AID 451; calls by dose curve; further: potency means the concentration at half of the fitted maximal effect); settings: CHO-K1 GR-EFC translocation, beta-gal luminescence, 2 h
In short: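 Translocation of GR-ED fusion to nuclear EA restores b-gal, read by luminescence after 1 h room-temperature detection. Engineered CHO-K1 biosensor cells, 1,000/well, exposed 2 h at 37 C to titrations up to 46 uM final.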

[6] = biological target: Mitogen-activated protein kinase 10 (Mus musculus) (UniProt Q61831); experiment: JNK3 AlphaScreen Assay (AID 530); settings: JNK3 lysate, c-Jun phosphorylation; series mostly up to 57.1 µM;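 further: kinase came from lysate of stimulated human HepG2 cells; signal reports phosphorylation of biotinylated GST-cJun 1-79 at Ser73 with 10 µM ATP; on the % scale 0 is the no-effect control and ±100 the full control effect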
In short: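 qHTS titrations with 15 min compound pre-incubation before adding ATP (10 uM final). Read-out: AlphaScreen of Ser73-phosphorylated biotin-GST-cJun using HepG2 lysate JNK3 activated by IL-1β and TNFα.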

[7] = biological target: 3',5'-cyclic-AMP phosphodiesterase 4B (Homo sapiens) (UniProt Q07343); experiment: qHTS Assay for Inhibitors of PDE-IV (AID 607; active means well fitted activation curve with a large enough effect in the main read-out, with a control signal flat, not every such curve was filed as active; further: % of control where 0% means no effect); settings: HEK293 ACTOne CNG channel cells, membrane potential fluorescence; series mostly up to 22.9 µM
In short: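 ACTOne HEK293 cells carry a modified cAMP-gated CNG channel and express endogenous PDE4; plated 1000 cells/well, compounds up to 22.9 uM final. Membrane-potential dye fluorescence (ex 535/em 590) was read; parental cells received 10 uM forskolin + 100 uM RO 20-1724.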

[8] = qHTS Assay for Lipid Storage Modulators (AID 1519; calls by dose curve); settings: Drosophila S3 cells, BODIPY lipid droplet/cell ratio, laser cytometry, cells loaded with oleic acid; for activity change, negative = inhibition: at 57.5 µM (top of the series)
In short: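 Cells seeded at 5,000 per well were treated with compounds over a concentration series and loaded with oleic acid (400 uM, as added). Lipid droplet fluorescence (488 nm excitation, 500-530 nm channel) was read by laser-scanning cytometry and normalized to 20 uM Triacsin C.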

[9] = biological target: Ubiquitin carboxyl-terminal hydrolase 1 (Homo sapiens) (UniProt O94782); experiment: Inhibitors of USP1/UAF1: Pilot qHTS (AID 504865; active means well fitted inhibition curve with a large enough effect;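 further: rhodamine fluorescence freed from ubiquitin-rhodamine substrate followed over time; top concentration of the series differs between compounds; on the % scale 0 is the no-effect control and ±100 the full control effect; nearly all actives have a fitted effect of over 35% in size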); settings: purified USP1/UAF1, Ub-rhodamine cleavage fluorescence; series mostly up to 54.9 µM
In short: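 Deubiquitinase activity followed as kinetic rhodamine fluorescence release from 150 nM Ub-Rho. 1 nM USP1/UAF1 with compound, after 15 min room-temperature preincubation, in HEPES pH 7.8 buffer containing TCEP, EDTA, BSA and Tween-20.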

[10] = NFAT Signaling Pathway (AID 444); settings: Jurkat NFAT-bla M1, carbachol, beta-lactamase ratio, 5 h; at 7.69 µM (top of the series) unless noted;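 further: carbachol stimulus at about its EC50 of 1 µM final; on the % scale 0 is the no-effect control and ±100 the full control effect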
In short: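 Read-out: CCF4 FRET ratio (460 nm/530 nm) after 1 h RT dye loading, used for %activity and AC50 from titration series. Cells: Jurkat NFAT-β-lactamase/M1 line, treated with compound plus 1 uM carbachol for 5 h, 37 °C.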

[11] = biological target: Cytochrome P450 1A2 (Homo sapiens) (UniProt P05177); experiment: p450-cyp1a2 (AID 410; calls by dose curve; further: potency means the concentration at half of the fitted maximal effect); settings: recombinant CYP1A2, luciferin-ME demethylation, luminescence; series mostly up to 57 µM
In short: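 O-Demethylation of luciferin 6' methyl ether by human CYP1A2 is monitored as luciferase luminescence. Substrate sits at Km (100uM); enzyme is 20nM. Values are scaled to 57 uM furafylline as maximal inhibition.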

[12] = measured here: cell count channel max response
[13] = measured here: lipid channel max response

3',5'-cyclic-AMP phosphodiesterase 4B (Homo sapiens), sequence (Q07343 whole entry, looked up): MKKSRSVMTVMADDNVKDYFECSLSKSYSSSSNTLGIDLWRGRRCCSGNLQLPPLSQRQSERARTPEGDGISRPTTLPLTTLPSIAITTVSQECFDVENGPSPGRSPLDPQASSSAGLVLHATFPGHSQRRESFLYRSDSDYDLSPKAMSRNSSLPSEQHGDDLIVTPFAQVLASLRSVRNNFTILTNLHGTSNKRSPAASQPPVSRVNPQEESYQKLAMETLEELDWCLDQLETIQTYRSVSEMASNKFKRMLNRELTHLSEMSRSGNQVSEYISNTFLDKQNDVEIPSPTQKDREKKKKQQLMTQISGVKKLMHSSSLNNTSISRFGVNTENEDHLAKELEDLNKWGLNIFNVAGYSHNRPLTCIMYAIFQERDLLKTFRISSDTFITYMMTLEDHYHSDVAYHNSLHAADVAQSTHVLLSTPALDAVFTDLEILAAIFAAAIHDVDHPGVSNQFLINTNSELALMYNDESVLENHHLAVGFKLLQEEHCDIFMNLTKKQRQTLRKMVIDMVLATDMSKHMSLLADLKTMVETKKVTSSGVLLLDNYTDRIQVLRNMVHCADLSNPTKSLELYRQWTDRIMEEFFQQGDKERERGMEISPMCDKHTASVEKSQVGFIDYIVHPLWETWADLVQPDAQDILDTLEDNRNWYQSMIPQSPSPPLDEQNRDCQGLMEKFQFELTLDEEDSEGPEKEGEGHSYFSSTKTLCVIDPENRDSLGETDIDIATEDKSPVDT
Lysosomal acid glucosylceramidase (Homo sapiens), sequence (P04062 whole entry, looked up): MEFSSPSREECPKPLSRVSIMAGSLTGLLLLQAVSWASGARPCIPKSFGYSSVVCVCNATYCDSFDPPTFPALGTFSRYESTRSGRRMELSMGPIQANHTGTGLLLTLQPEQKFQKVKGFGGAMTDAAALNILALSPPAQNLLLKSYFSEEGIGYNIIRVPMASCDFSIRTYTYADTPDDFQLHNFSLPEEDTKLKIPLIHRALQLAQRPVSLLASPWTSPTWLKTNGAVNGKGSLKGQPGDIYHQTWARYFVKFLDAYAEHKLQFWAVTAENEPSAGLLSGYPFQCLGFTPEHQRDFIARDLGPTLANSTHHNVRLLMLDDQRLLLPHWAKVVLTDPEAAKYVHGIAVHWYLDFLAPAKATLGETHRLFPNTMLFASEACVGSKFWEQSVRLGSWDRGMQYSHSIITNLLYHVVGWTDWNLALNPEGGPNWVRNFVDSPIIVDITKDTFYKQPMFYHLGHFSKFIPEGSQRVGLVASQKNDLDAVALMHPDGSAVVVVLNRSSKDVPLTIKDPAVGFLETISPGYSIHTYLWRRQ
Glucocorticoid receptor (Homo sapiens), sequence (P04150 whole entry, looked up, the tested form may be a part): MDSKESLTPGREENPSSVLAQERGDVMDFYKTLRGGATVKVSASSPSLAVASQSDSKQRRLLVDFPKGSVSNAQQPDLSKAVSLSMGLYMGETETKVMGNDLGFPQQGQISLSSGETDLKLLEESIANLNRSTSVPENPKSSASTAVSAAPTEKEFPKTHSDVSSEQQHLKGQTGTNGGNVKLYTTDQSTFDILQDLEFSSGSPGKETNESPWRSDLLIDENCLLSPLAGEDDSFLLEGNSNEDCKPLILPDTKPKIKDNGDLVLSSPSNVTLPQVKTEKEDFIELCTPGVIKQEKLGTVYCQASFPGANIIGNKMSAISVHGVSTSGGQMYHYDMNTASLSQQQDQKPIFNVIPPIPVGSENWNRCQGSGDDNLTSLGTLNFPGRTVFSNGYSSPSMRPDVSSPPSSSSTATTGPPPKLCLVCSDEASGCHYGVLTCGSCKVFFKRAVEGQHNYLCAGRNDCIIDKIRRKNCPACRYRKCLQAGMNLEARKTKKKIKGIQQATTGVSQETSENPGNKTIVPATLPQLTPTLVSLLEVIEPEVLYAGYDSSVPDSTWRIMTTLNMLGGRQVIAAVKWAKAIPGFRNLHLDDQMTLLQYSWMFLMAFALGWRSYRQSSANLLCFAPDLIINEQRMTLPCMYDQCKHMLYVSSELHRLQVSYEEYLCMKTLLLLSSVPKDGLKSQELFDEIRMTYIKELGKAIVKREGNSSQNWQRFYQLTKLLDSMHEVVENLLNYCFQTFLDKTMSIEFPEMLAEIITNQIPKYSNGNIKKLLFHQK
Ubiquitin carboxyl-terminal hydrolase 1 (Homo sapiens), sequence (O94782 whole entry, looked up): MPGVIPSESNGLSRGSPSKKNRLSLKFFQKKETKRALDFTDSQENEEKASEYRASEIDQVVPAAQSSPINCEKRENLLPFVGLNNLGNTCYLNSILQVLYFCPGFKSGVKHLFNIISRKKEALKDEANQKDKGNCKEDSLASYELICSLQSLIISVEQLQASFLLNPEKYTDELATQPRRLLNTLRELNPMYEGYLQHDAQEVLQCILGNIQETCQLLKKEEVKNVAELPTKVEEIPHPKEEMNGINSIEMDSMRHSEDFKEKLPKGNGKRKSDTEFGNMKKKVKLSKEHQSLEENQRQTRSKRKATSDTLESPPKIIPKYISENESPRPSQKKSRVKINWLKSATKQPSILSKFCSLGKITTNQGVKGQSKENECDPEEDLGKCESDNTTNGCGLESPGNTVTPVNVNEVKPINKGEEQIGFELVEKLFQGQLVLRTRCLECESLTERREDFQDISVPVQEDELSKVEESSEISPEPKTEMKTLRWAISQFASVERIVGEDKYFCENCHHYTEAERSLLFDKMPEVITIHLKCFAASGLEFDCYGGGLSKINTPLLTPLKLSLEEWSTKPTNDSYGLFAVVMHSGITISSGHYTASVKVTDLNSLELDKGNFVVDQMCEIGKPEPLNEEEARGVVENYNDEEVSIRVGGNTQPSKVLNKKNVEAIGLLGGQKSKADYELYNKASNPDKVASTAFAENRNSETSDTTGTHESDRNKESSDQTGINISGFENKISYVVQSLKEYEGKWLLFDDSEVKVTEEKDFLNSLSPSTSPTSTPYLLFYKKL
Cytochrome P450 1A2 (Homo sapiens), sequence (P05177 whole entry, looked up): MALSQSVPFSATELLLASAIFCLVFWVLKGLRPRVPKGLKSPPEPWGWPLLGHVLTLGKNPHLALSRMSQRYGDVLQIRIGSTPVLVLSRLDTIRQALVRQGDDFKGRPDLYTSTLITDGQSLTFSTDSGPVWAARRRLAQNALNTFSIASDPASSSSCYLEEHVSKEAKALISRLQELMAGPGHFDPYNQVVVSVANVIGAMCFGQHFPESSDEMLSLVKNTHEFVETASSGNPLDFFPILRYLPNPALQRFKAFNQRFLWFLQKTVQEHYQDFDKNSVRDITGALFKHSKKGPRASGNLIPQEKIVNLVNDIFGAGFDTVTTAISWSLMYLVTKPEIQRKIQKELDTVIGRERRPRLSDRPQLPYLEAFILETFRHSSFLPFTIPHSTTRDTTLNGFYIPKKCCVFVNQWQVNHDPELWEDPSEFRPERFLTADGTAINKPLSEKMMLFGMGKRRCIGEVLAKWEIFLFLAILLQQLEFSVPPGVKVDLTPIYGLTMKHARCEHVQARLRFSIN

| SMILES | Potency [1] | activity change, negative = inhibition [2] | activity, negative = inhibition [3] | Potency [4] | Potency [5] | Potency [6] | Potency [7] | activity change, negative = inhibition [8] | max response [8, 12] [%] | max response [8, 13] [%] | Potency [9] | activity change, negative = inhibition [10] | Potency [11] |
| --- | --- | --- | --- | --- | --- | --- | --- | --- | --- | --- | --- | --- | --- |
| CN(C)C(=O)c1ccc(-c2ccc3ncnc(NCc4cccnc4)c3c2)cc1 | > 11.4 µM (inactive) | -3.5% (inactive) | -1.99% (inactive) | > 46 µM (inactive) | > 46 µM (inactive) | inactive | inactive | 8.52% (inactive) | 9.7 | 16.7 | inactive | – | – |
| COc1ccc(Oc2ncc3nc(CCc4ccccc4)c(=O)n(C)c3n2)cc1 | > 11.4 µM (inactive) | -17.4% (inactive) | -11.3% (inactive) | > 9.22 µM (inactive) | > 46 µM (inactive) | inactive | – | -3.44% (inactive) | 9.28 | 8.21 | – | 2.43% (inactive) | – |
| N#Cc1ccc(CN2CCCC3(CCNCC3)C2)cc1 | > 11.4 µM (inactive) | 6.69% (inactive) | -0.579% (inactive) | – | > 46 µM (inactive) | inactive | – | 1.45% (inactive) | 12.8 | 18.2 | – | -22.5% (inactive) | – |
| c1ccc2c(N3CCNCC3)nc(-c3ccoc3)nc2c1 | > 11.4 µM (inactive) | 0.826% (inactive) | 28% (inactive) | > 46 µM (inactive) | > 46 µM (inactive) | inactive | – | 8.78% (inactive) | 9.44 | 17.6 | – | -11.1% (inactive) | – |
| N#Cc1ccc(CN2CCCC3(CCN(C(=O)c4cc(C(F)(F)F)cc(C(F)(F)F)c4)CC3)C2)cc1 | > 11.4 µM (inactive) | 16.4% (inactive) | -17.3% (inactive) | – | > 46 µM (inactive) | inactive | inactive | 1.75% (inactive) | 18.7 | 26.7 | – | – | – |
| CN1CCN(c2ccnc(-c3ccccc3C(F)(F)F)n2)CC1 | > 11.4 µM (inactive) | 8.46% (inactive) | 3.89% (inactive) | > 46 µM (inactive) | > 46 µM (inactive) | inactive | – | 3.24% (inactive) | -19.5 | -14.8 | inactive | – | – |
| COc1ccc(NC(=O)N2CC[C@@]3(CCCN(C(=O)c4ccco4)C3)C2)cc1 | > 11.4 µM (inactive) | -13.2% (inactive) | 13.8% (inactive) | – | > 46 µM (inactive) | inactive | inactive | 2.86% (inactive) | 9.78 | 12.5 | – | -7.9% (inactive) | – |
| CN(C)Cc1ccccc1-c1cncnc1NCc1ccccc1 | > 11.4 µM (inactive) | 9.42% (inactive) | -4.85% (inactive) | > 46 µM (inactive) | > 46 µM (inactive) | inactive | inactive | 4.16% (inactive) | 9.37 | 10.2 | inactive | – | – |
| COCC(=O)N1CCC2(CC1)CN(c1cccc(-c3ccccc3)c1)C2 | > 11.4 µM (inactive) | -29.8% (inactive) | – | – | > 46 µM (inactive) | inactive | inactive | 3.02% (inactive) | -3.81 | 0.928 | – | 19.3% (inactive) | – |
| COc1ccccc1CNc1ncnc2ccc(-c3ccc(N(C)C)cc3)cc12 | > 11.4 µM (inactive) | – | -7.61% (inactive) | > 46 µM (inactive) | > 46 µM (inactive) | – | inactive | 3.4% (inactive) | -18 | -15 | – | – | 0.794 µM (active) |
| O=C(Nc1cccc(F)c1)N1CCC2(CC1)CCN(C(=O)c1cc(C(F)(F)F)cc(C(F)(F)F)c1)CC2 | > 11.4 µM (inactive) | -6.27% (inactive) | 8.94% (inactive) | – | > 46 µM (inactive) | – | inactive | -8.79% (inactive) | -4.14 | -9.94 | – | – | – |
| O=C(c1ccco1)N1CCC2(CC1)CCN(c1ccncc1)CC2 | > 11.4 µM (inactive) | -14.6% (inactive) | 11.2% (inactive) | – | > 46 µM (inactive) | inactive | inactive | 3.95% (inactive) | -3.62 | 0.777 | – | – | – |
| O=C(c1ccncc1)N1CCC[C@@]2(CCN(c3cccc(-c4ccccc4)c3)C2)C1 | > 11.4 µM (inactive) | -13.8% (inactive) | -6.3% (inactive) | – | > 46 µM (inactive) | – | inactive | 1.7% (inactive) | 8.47 | 13 | – | -1.5% (inactive) | – |
| Cn1cccc1C(=O)N1CCC2(CC1)CN(C(c1ccccc1)c1ccccc1)C2 | > 11.4 µM (inactive) | 14.4% (inactive) | -4.09% (inactive) | – | > 46 µM (inactive) | inactive | inactive | -5.27% (inactive) | -6.77 | -9.88 | – | -18.7% (inactive) | – |
| COc1ccc(NC(=O)N2CCC3(CC2)CCN(C(=O)c2cc(C(F)(F)F)cc(C(F)(F)F)c2)CC3)cc1 | > 11.4 µM (inactive) | -5.96% (inactive) | -5.72% (inactive) | – | > 46 µM (inactive) | inactive | inactive | -8% (inactive) | 3.79 | -1.48 | – | – | – |
| O=c1c(CCc2ccccc2)nc2cnc(N3CCOCC3)nc2n1C[C@H]1CCCO1 | > 11.4 µM (inactive) | -13.7% (inactive) | -10.8% (inactive) | > 9.22 µM (inactive) | > 46 µM (inactive) | inactive | inactive | -15.5% (inactive) | -5.26 | -6.55 | – | -4.34% (inactive) | – |

Reference: PubChem BioAssay (NCATS)
